The text below walks through data of PubChem BioAssay AID504500 (NMMLSC, 2011).

Structures are written as SMILES. Potency and affinity values are given separately. Calls of active or inactive are those of the source.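 The calls were made as follows: active = compounds whose curve fit is tight, with span above 25% and half-effect concentration below 10 µM; inactive = the rest.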

Beta-adrenergic receptor kinase 1 (Homo sapiens), sequence (P25098 whole entry, looked up): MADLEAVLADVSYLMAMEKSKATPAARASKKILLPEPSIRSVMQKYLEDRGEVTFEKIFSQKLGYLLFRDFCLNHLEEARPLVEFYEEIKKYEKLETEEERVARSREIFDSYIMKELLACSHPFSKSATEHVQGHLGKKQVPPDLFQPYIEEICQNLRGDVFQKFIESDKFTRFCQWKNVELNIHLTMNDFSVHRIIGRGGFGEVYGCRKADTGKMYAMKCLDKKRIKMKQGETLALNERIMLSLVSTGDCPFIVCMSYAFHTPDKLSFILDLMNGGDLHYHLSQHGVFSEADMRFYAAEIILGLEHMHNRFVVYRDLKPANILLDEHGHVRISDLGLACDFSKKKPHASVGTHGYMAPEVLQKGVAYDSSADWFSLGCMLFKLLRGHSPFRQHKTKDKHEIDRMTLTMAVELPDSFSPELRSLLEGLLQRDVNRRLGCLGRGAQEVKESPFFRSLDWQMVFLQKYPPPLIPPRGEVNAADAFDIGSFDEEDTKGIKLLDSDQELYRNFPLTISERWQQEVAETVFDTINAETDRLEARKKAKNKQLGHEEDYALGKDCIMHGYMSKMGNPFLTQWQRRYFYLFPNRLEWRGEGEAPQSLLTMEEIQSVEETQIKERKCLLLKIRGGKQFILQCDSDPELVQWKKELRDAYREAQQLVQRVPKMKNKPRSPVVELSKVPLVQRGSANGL

This assay concerns the target Beta-adrenergic receptor kinase 1 (Homo sapiens) (UniProt P25098). In words: aptamer displacement from bead-bound GRK2 – biochemical, cherry pick 1, bead flow cytometry, dose response (AID 504500). Particulars: bead-bound biotinylated GRK2, FAM-aptamer displacement; series mostly up to 33 µM.
For `Cn1ncnc2c(=O)n(C)c(=O)nc1-2`, the result was inactive.

Turning to `Cc1nc2c(=O)n(C)c(=O)nc-2n(C)n1`, the result was inactive.

Turning to `O=C1NC(=O)N(c2ccc3c(c2)OCO3)C(=O)/C1=C\c1ccc(-c2ccccc2C(=O)O)o1`, the result was inactive.

With `CC[n+]1c(/C=C/N(C)c2ccccc2)sc2ccc(Cl)cc21`, the call was inactive.
